Experimental data as given in PubChem BioAssay AID1851 (National Center for Advancing Translational Sciences (NCATS), 2009).
Screen size: about 16,000 compounds; about 5,800 (36%) were called active. Not shown: some 23% with an inconclusive outcome. This is one part of the list. A number with no mark means an inactive call. Calls follow the shape of the dose curve; as a rule, active = well fitted curve in the direction sought with a large enough effect; inconclusive = small, poorly fitted or top-dose-only effect, or effect the other way; inactive = no such curve, though single readings can be large or run the other way.

molecular target: Cytochrome P450 2C19 (Homo sapiens) (UniProt P33261); experiment: Cytochrome panel assay with activity outcomes; details: recombinant CYP, pro-luciferin dealkylation, luminescence, p450-cyp2c19; series mostly up to 57.1 µM; activity, negative = inhibition: at the top concentration
Sequence (P33261 whole entry, looked up): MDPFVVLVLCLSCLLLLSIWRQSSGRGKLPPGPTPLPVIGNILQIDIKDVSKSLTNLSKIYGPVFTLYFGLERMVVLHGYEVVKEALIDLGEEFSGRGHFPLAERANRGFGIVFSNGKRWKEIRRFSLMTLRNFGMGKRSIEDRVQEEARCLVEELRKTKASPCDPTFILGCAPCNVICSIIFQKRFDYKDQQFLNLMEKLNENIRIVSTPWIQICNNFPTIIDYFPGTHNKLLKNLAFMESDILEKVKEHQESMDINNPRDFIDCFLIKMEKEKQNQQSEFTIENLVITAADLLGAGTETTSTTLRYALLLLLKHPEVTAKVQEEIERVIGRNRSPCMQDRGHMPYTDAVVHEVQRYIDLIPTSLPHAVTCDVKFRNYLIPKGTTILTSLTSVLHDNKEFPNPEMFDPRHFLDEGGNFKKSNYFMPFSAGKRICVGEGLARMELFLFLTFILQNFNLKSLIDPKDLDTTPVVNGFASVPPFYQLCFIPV
% is scaled to controls: 0 for no effect and ±100 for the full control effect.

Structure (SMILES) | AC50 | activity, negative = inhibition
CN=C1S/C(=C\c2ccc(Sc3ccc(Cl)cc3)o2)C(=O)N1C |  | -21.7%
CC(C)(C)c1ccc(C(=O)c2c[nH]c(C(=O)NCCCn3ccnc3)c2)cc1 | 0.1 µM (active) | 
CCNc1ncc2nc(CCc3ccccc3)c(=O)n(Cc3cccc(OC)c3)c2n1 | 6.31 µM (active) | 
Cc1cccc(Nc2ccccc2C(=O)OCC(=O)NCc2ccco2)c1C | 5.01 µM (active) | 
CS(=O)(=O)c1ccccc1COC(=O)Nc1ccc(Cl)cc1 | 2.51 µM (active) | 
CC(=O)O[C@]12CC[N@+]3(C)CCCC[C@@H]3[C-]1Nc1ccccc12 |  | 34.8% [at 11.4 µM]
COc1ccc(-n2c(=O)c(CCc3ccccc3)nc3cnc(N4CCN(C)CC4)nc32)cc1 |  | -34.8%
N[C@@H](Cc1c[nH]c2ccccc12)C(=O)O |  | -11.9%
O=c1cc(-c2ccccc2)oc2cc(O)c(O)c(O)c12 |  | -2.25%
COc1cccc(N2CCN(C(=O)Nc3ccc4c(c3)NC(=O)CO4)CC2)c1 |  | -26.8%
CC(=O)N1c2c(cc(Br)cc2S(=O)(=O)NCC2COc3ccccc3O2)CC1C (stereo not given) | 3.16 µM (active) | 
COCCNc1ncnc2ccc(-c3ccccc3OC)cc12 | 5.01 µM (active) | 
Cc1cccc(NC(=O)NNC(=O)c2cc(-c3ccccc3Cl)nc3ccccc23)c1 | 3.16 µM (active) | 
COc1cccc(-c2ccc3ncnc(Nc4ccccc4)c3c2)c1 | 0.501 µM (active) | 
O=C(OCC(=O)c1ccc([N+](=O)[O-])cc1)/C(=C\c1ccc(Cl)cc1)NC(=O)c1ccccc1 | 3.98 µM (active) | 
CC(C)CN1CCC2(CC1)CCN(C(=O)c1csnn1)CC2 |  | -18%
Cn1c(=O)n2n(c1=O)[C@H]1[C@H](O)[C@H]3O[C@@H]3/C(=N/OCc3ccccc3)[C@@H]1CC2 |  | 50.3% [at 11.4 µM]
Fc1ccc(SCCc2ccncc2)cc1 | 0.447 µM (active) | 
CCn1c(SCC(=O)c2ccc3ccccc3c2)nnc1-c1cccs1 | 0.708 µM (active) | 
C/C(=N\NC(=S)Nc1ccc(F)cc1)C1CC1 | 0.562 µM (active) | 
O=C(c1ccc(Oc2ccc(C(F)(F)F)cn2)cc1)N1CCN(c2ccccc2)CC1 | 10 µM (active) | 
COc1cc2c(cc1OC)-c1cc3ccc(OC)c(OC)c3c[n+]1CC2 |  | 6.43% [at 25.6 µM]
COc1ccc(-c2nc3cnc(N4CCNCC4)nc3n(C)c2=O)cc1 |  | -36.3%
C/C(=C\c1ccc(Cl)cc1)C(C)(C)C(=O)O |  | -25.9% [at 11.4 µM]
O=C(NCc1ccccc1)c1onc(CSc2ccc(F)cc2)c1C(=O)NCCCN1CCOCC1 | 12.6 µM (active) | 

Structure (SMILES) | AC50 | activity, negative = inhibition
O=C(O)[C@H]1[C@H](C(=O)O)[C@H](C(=O)O)C[C@@H]1C(=O)O |  | 24.8% [at 11.4 µM]
Cn1c(=S)c2[nH]c(SCCCc3ccccc3)nc2n(C)c1=O |  | -28.4% [at 11.4 µM]
O=S(=O)(c1ccccc1)N1CCN(c2cc(-c3ccccc3)nc3ncnn23)CC1 | 11.2 µM (active) | 
COc1ccc(/C=N/NC(=O)CCCOc2ccc(Cl)cc2Cl)cc1[N+](=O)[O-] | 1 µM (active) | 
CC(Oc1ccccc1)C(=O)Nc1nc2c(s1)C(=O)CC(C)(C)C2 (stereo not given) | 7.08 µM (active) | 
CCCc1c(OCCCOc2ccc(OCC(=O)O)cc2)ccc(C(C)=O)c1O |  | -37.6%
COC(=O)c1[nH]c2cc(OC)ccc2c1NC(=O)c1ccc2c(c1)OCO2 | 10 µM (active) | 
Cc1cc(=O)oc(C)c1C(=O)NCCCN1CCN(c2ccc(F)cc2)CC1 |  | -1.77%
C[C@@](N)(C(=O)O)c1ccc(P(=O)(O)O)cc1 |  | 13.2%
CCOC(=O)c1ccc(Nc2nc(C(=O)OCC)nc3ccccc23)cc1 | 1.41 µM (active) | 
c1cc2c(cc1C(N1CCNCC1)N1CCNCC1)OCO2 |  | 14.2% [at 11.4 µM]
COc1ccc(/C=N/NC(=O)c2cc(-c3ccc(C)cc3C)nc3ccccc23)cc1COC(C)=O |  | -34.6%
C/C(CCN1CCCCc2nc(C)c(C)cc21)=N\O[C@@H](C)CN1CCCc2nc(C)c(C)cc21 |  | 25.7% [at 11.4 µM]
Cn1sc(NC(=O)c2ccccc2)nc1=O |  | -23.1%
CN1CCN(c2ccc([N+](=O)[O-])cc2S(=O)(=O)N2CCOCC2)CC1 |  | 6.03%
Nc1nc2ncc(CNc3ccc(C(=O)N[C@@H](CCC(=O)O)C(=O)O)cc3)nc2c(=O)[nH]1 |  | 9.66% [at 25.6 µM]
Cn1c(C(=O)Nc2ccccc2)cc2sccc21 | 2.51 µM (active) | 
CCN(CC)C(=O)C1CCCN(c2ccc([N+](=O)[O-])cc2/C=N/NC(=O)c2ccc([N+](=O)[O-])cc2)C1 (stereo not given) | 14.1 µM (active) | 
COc1ccc(-c2cc(C(F)F)nc(-n3nc(C)cc3C)n2)cc1 | 28.2 µM (active) | 
COc1ccc2[nH]cc(CCNc3ccnc(-c4c(C)noc4C)n3)c2c1 | 1.58 µM (active) | 
CN(C)Cc1ccccc1-c1ccc2ncnc(NC3CCNCC3)c2c1 |  | 0.549%
Cn1c(=O)c2[nH]c(SCCN3CCOCC3)nc2n(C)c1=S |  | -14.1% [at 11.4 µM]
CCOC(=O)c1c(NC(C)=O)sc2c(OC)cccc12 |  | -21.9%
CCn1ncc(/C=C/C(=O)NCc2cn(C)nc2C)c1C |  | -1.07%
C=CCCCCCCCCC(=O)Nc1c[nH]c(=O)[nH]c1=O |  | -4.48%
